This is part of a sample that, as a whole, favours compounds with a hit. Of some 83,000 tested, about 20% had one in any assay.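 Method: cells in 96-well plates; compound added at one concentration; 48 h incubation; percent growth measured; values under 10 scored active.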 A number with no mark means an inactive call. Active and inactive are the calls of the source.
What was measured:
Assay in all cases: NCI-60 one-dose screen, 48 h (100 = growth as untreated, 0 = no growth, -100 = all killed)
Details in all cases: 10 µM unless noted
SR leukemia = tested on: SR leukemia
RPMI-8226 leukemia = tested on: RPMI-8226 leukemia
OVCAR-8 ovarian = tested on: OVCAR-8 ovarian
OVCAR-5 ovarian = tested on: OVCAR-5 ovarian
OVCAR-4 ovarian = tested on: OVCAR-4 ovarian
SK-OV-3 ovarian = tested on: SK-OV-3 ovarian
IGROV1 ovarian = tested on: IGROV1 ovarian
NCI/ADR-RES ovarian = tested on: NCI/ADR-RES ovarian
T-47D breast = tested on: T-47D breast
BT-549 breast = tested on: BT-549 breast
MDA-MB-435 melanoma = tested on: MDA-MB-435 melanoma
MCF7 breast = tested on: MCF7 breast
HCT-116 colon = tested on: HCT-116 colon
HCC-2998 colon = tested on: HCC-2998 colon
KM12 colon = tested on: KM12 colon
SW-620 colon = tested on: SW-620 colon
OVCAR-3 ovarian = tested on: OVCAR-3 ovarian
HS 578T breast = tested on: HS 578T breast

Row | Structure (SMILES) | growth (SR leukemia) | growth (RPMI-8226 leukemia) | growth (OVCAR-8 ovarian) | growth (OVCAR-5 ovarian) | growth (OVCAR-4 ovarian) | growth (SK-OV-3 ovarian) | growth (IGROV1 ovarian) | growth (NCI/ADR-RES ovarian) | growth (T-47D breast) | growth (BT-549 breast) | growth (MDA-MB-435 melanoma) | growth (MCF7 breast) | growth (HCT-116 colon) | growth (HCC-2998 colon) | growth (KM12 colon) | growth (SW-620 colon) | growth (OVCAR-3 ovarian) | growth (HS 578T breast)
1 | Cn1ncc2c(Sc3ccc(Cl)cc3)ncnc21 | 53.6% | 48.5% | 101% | 109% | 95.7% | 94.2% | 87.4% | 103% | 76.1% | 62.1% | 92.3% | 87.4% | 103% | 85.7% | 95.6% | – | – | –
2 | O=S(=O)(c1ccc(OCCO)cc1)c1ccc(OCCO)cc1 | 99.4% | 81% | 102% | 101% | 111% | 118% | 87.5% | 103% | 120% | 109% | 102% | – | 101% | 104% | – | 94.6% | – | –
3 | COc1cc(-c2nn(C(=O)NS(=O)(=O)c3ccccc3)cc2-c2ccncc2)ccc1Cl | 89.1% | 74.2% | 20.4% | 99.9% | – | 82.1% | 78.6% | 82.3% | 62.6% | 53.9% | 85.5% | 94.6% | 84.6% | 109% | 94.5% | 112% | 106% | 79.4%
4 | CCCCCCN1CSC(=S)N(CCCCCC)C1 | 104% | 86.5% | 103% | 112% | – | 107% | 101% | 89.9% | 96.4% | 100% | 97.6% | 102% | 86% | 96.6% | 103% | 94.2% | 109% | 105%
5 | O=C(/C=C/c1ccccc1)c1cccc(O)c1 | 6.27% (active) | -37.8% (active) | 86.5% | – | 106% | 104% | 82% | 103% | 97.9% | 80.4% | 57.1% | 14.9% | -71.6% (active) | 102% | -29.4% (active) | 65.4% | – | 110%
6 | COc1cc(C2CC(c3ccc4c(c3)OCO4)=NN2C(C)=O)cc(OC)c1OC (stereo not given) | 19.9% | 39.2% | 42% | – | 54.5% | 10.6% | – | 4% (active) | – | 60.7% | -49% (active) | 17.4% | 30.9% | 47.8% | 30.6% | 26.6% | -5.71% (active) | -7.69% (active)
7 | CC[N+](CC)=c1cc2oc3cc(N(C)C)ccc3nc-2cc1C | 59% | 45.3% | 8.33% (active) | -27.6% (active) | – | 59.9% | -56.4% (active) | 79.3% | – | 60.2% | 50.8% | – | 7.17% (active) | – | 33.3% | 15.9% | -55.6% (active) | 89.1%
8 | CC(C)(C)NCCC(O)c1cc2c(Cl)cc(Cl)cc2c2cc(C(F)(F)F)ccc12 (stereo not given) | -77.5% (active) | -40% (active) | -81.1% (active) | -83.2% (active) | – | 15.6% | -63.2% (active) | -80% (active) | – | 69.6% | -74.4% (active) | -81.3% (active) | -80.3% (active) | -83% (active) | -90.9% (active) | -73.3% (active) | -88.7% (active) | -56.9% (active)
9 | COc1cc(NCCCCCN)c2ncccc2c1 | 70.6% | 88.8% | 100% | – | 86.8% | 109% | 98% | 109% | 96.2% | 113% | 114% | 83.2% | 89.1% | 125% | 109% | 99.4% | – | 113%
10 | Oc1ccc2cc(Br)ccc2c1-c1c(O)ccc2cc(Br)ccc12 | 30.9% | 64.9% | 72.7% | 94.1% | – | 64.7% | 28% | 56.2% | 57.9% | – | 63.1% | 37.1% | 33.5% | 56.5% | 40% | – | 65.5% | 50.2%

From PubChem BioAssay (NCI)
